Laboratory results taken from PubChem BioAssay (EPA / NIEHS).
Calls of active or inactive are those of the source. Rule for the calls: active = hit-call score of the fitted dose curve at least 0.9, where 1 is the maximum; inactive = score below 0.9.

Assay: APR_HepG2_P-H2AX_72hr: Apredica 72-hour HepG2 Assay for H2AX Phosphorylation (AID 2282916)
Settings: imaging, actives raise or lower the signal
Protocol: APR_HepG2_72hr is a cell-based, multiplexed-readout assay that uses HepG2, a human liver cell line, with measurements taken at 72 hours after chemical dosing in a 384-well plate.APR_HepG2_P-H2AX_72hr is one of 10 assay component(s) measured or calculated from the APR_HepG2_72hr assay. It is designed to make measurements of dna content, a form of viability reporter, as detected with fluorescence intensity signals by HCS Fluorescent Imaging technology.Data from the assay component APR_HepG2_P-H2AX_72hr was analyzed into 1 assay endpoint. This assay endpoint, APR_HepG2_P-H2AX_72hr, was analyzed with bidirectional fitting relative to DMSO as the negative control and baseline of activity. Using a type of viability reporter, measures of protein for gain or loss-of-signal activity can be used to understand the signaling at the pathway-level as they relate to the gene . Furthermore, this assay endpoint can be referred to as a primary readout, because this assay has produced multiple assay endpoints where this one serves a signaling function. To generalize the intended target to other relatable targets, this assay endpoint is annotated to the dna binding intended target family, where the subfamily is cellular response to DNA damage stimulus.
Cells were treated with dimethyl sulfoxide (DMSO) as a solvent control at a final concentration of 0.5% v/v or with compounds in DMSO with a resulting final DMSO concentration of 0.5% v/v. Compound treatment was done at concentrations of 0.39, 0.78, 1.56, 3.12, 6.24, 12.5, 25, 50, 100, and 200 uM in duplicate on each plate. Cells were treated with compounds for 1, 24, or 72 hr. Carbonyl […] m-chloro-phenylhydrazone (CCCP) and taxol were used as positive controls for mitochondrial function and cytoskeletal stability, respectively; DMSO served as the negative control for this experiment. Cells were fixed by the direct addition of 50 uL formaldehyde in Hank's Balanced Salt Solution (HBSS) to a final concentration of 3.7%. After incubation in the fixation medium for 30 min at room temperature (293-298 K), cells were rinsed twice with HBSS and treated with cell permeabilization buffer (16 uL of 0.5% Triton X-100) for 10 min at room temperature (293-298 K) before labeling. For mitochondrial membrane potential and mitochondrial measurements, pre-fixed cells were incubated with 50 uL of MitoTracker Red CMXRos (Invitrogen) at a concentration of 250 nM for 30 min before fixation. In the remaining cases, post-fixed cells were labeled by incubation with a multiplexed mixture of primary antibodies in HBSS for 60 min at room temperature (293-298 K) to detect immunoreactivity of c-Jun (1:500), phospho-histone H3 (1:100), phospho-histone H2A.x (1:200), p53 (1:400), alpha-tubulin (1:200) and Hoechst 33342 (2 ug/mL). Cells were labeled for multiplexed imaging on two separate plates: a) Hoechst 33342, MitoTracker Red, phospho-histone H3, and alpha-tubulin, and b) Hoechst 33342, phospho-histone H2A.x, and c-Jun. A final rinse with HBSS (50 uL) was performed before analysis. The primary and secondary antibodies for the proteins were phospho-histone H3 (rabbit anti-phospho-histone H3 and FITC-donkey anti-rabbit IgG), phospho-histone H2A.x (mouse anti-phospho-histone H2A.x and FITC-donkey anti-mouse IgG), c-Jun (rabbit anti-phospho-c-Jun and Cy3-donkey anti-rabbit IgG), p53 (sheep anti-p53 and Cy5-donkey anti-sheep IgG), alpha-tubulin (mouse anti-alpha-tubulin and Cy5-donkey anti-mouse IgG). These antibodies are available as the CellCiphr HepG2 assay kit (Millipore).Digital images of each well were captured using a Cellomics ArrayScan VTI (Thermo Scientific Cellomics) (0.8 NA objective, 0.63x optical coupler, and XF-93 filter set) at 20x magnification. The images were acquired using the autofocus feature of the ArrayScan instrument, which entails the following steps. First, the camera focuses on channel 1 (Hoechst 33342), where nuclei are identified. Second, a Z offset of 1 um is used for capturing mitochondria (MitoTracker Red). […]
With `C1CC2OC2CC1C1CO1` (stereo not given) the outcome was “inactive”.
For `CC1=C2C[C@H]3[C@@H](CC=C4C[C@@H](O)CC[C@@]43C)[C@@H]2CC[C@]12O[C@@H]1C[C@H](C)CN[C@H]1[C@H]2C`, the AC50 was 50 µM (active).
For `ClC(Cl)=C(c1ccc(Cl)cc1)c1ccc(Cl)cc1`, the outcome was “inactive”.
In the case of `Cc1cccc([N+](=O)[O-])c1`, the outcome is reported as “inactive”.
With `ClC1=C(Cl)[C@]2(Cl)[C@@H]3[C@H]4C[C@H]([C@@H]5O[C@H]45)[C@@H]3[C@@]1(Cl)C2(Cl)Cl` the outcome was “inactive”.
In the case of `c1ccc(-c2ccccc2)cc1`, the outcome is reported as “inactive”.
For `CO/C=C(/C(=O)OC)c1ccccc1COc1cccc(C(F)(F)F)n1`, the AC50 was 20.5 µM (active).
With `CCCCCCCCCC[N+](C)(C)CCCCCCCCCC` the AC50 was 5.55 µM (active).
For `Cc1ccccc1O`, the outcome was “inactive”.
In the case of `CC#Cc1cc(C)nc(Nc2ccccc2)n1`, the outcome is reported as “inactive”.
In the case of `CCOC(=O)C(O)(c1ccc(Cl)cc1)c1ccc(Cl)cc1`, the AC50 is reported as 48.1 µM (active).
For `Cc1cc(-c2ccc(N)c(C)c2)ccc1N`, the outcome was “inactive”.
In the case of `CCCCCCOC(=O)c1ccccc1C(=O)OCCCCCC`, the outcome is reported as “inactive”.
With `Cc1ccc(O)c(C)c1` the outcome was “inactive”.
With `CCNc1nc(NC(C)C)nc(SC)n1` the outcome was “inactive”.
For `CCCCCCCCCc1ccc(O)cc1`, the outcome was “inactive”.
For `Nc1ccc(-c2ccc(N)cc2)cc1`, the AC50 was 104 µM (active).
With `CC(C)(O)C(=O)Nc1ccc([N+](=O)[O-])c(C(F)(F)F)c1` the outcome was “inactive”.
For `C[C@]12CCC(=O)C=C1CC[C@@H]1[C@@H]2CC[C@]2(C)C(=O)CC[C@@H]12`, the outcome was “inactive”.
With `CCC(C)(CC)c1cc(NC(=O)c2c(OC)cccc2OC)on1` the outcome was “inactive”.
With `Nn1cnnc1` the outcome was “inactive”.
With `O=C(O)C(F)(F)C(F)(F)C(F)(F)C(F)(F)C(F)(F)C(F)(F)C(F)(F)C(F)(F)F` the outcome was “inactive”.
In the case of `CCC(C)(c1ccc(O)cc1)c1ccc(O)cc1`, the outcome is reported as “inactive”.
With `Oc1ccc(C(c2ccc(O)cc2)(C(F)(F)F)C(F)(F)F)cc1` the outcome was “inactive”.
In the case of `Cc1cc2c3c(c1)C(c1ccccc1)=N[C@@H](NC(=O)c1ccncc1)C(=O)N3CC2`, the outcome is reported as “inactive”.
In the case of `CCC(=O)O[C@H]1CC[C@H]2[C@@H]3CCC4=CC(=O)CC[C@]4(C)[C@H]3CC[C@]12C`, the AC50 is reported as 86.5 µM (active).
In the case of `Oc1c(Cl)c(Cl)c(Cl)c(Cl)c1Cl`, the outcome is reported as “inactive”.
With `O=NN(c1ccccc1)c1ccccc1` the outcome was “inactive”.
For `O=C(O)C(F)(F)C(F)(F)C(F)(F)C(F)(F)C(F)(F)C(F)(F)C(F)(F)C(F)(F)C(F)(F)F`, the AC50 was 108 µM (active).
With `NS(=O)(=O)C(F)(F)C(F)(F)C(F)(F)C(F)(F)C(F)(F)C(F)(F)C(F)(F)C(F)(F)F` the AC50 was 99.3 µM (active).
For `Clc1ccc(Cl)cc1`, the outcome was “inactive”.
For `COc1ccc(O)c(C(C)(C)C)c1`, the outcome was “inactive”.
In the case of `Cc1cccc(C)c1N`, the outcome is reported as “inactive”.
For `N#Cc1ccc(N(CC(N)=O)CC(F)(F)F)cc1C(F)(F)F`, the outcome was “inactive”.
For `C[C@]12CCC(=O)C=C1CC[C@@H]1[C@@H]2CC[C@@]2(C)[C@H]1CC[C@]2(C)O`, the outcome was “inactive”.
For `c1cc2ccc3cccc4ccc(c1)c2c34`, the AC50 was 104 µM (active).
With `CCC(C)c1cc([N+](=O)[O-])cc([N+](=O)[O-])c1O` (stereo not given) the AC50 was 69.7 µM (active).
In the case of `O=C(NC(=O)c1cc(F)c(F)cc1Cl)Nc1cc(F)ccc1N1CCC(C(=O)O)CC1`, the outcome is reported as “inactive”.
In the case of `CCCN(CCC)N=O`, the outcome is reported as “inactive”.
In the case of `Clc1ccc(C(Cl)(Cl)Cl)cc1`, the outcome is reported as “inactive”.
